# The antibiotic and cytotoxicity screens of Wong et al. (2023)
# In all, about 39,000 compounds went through this assay and about 3,300 (8.5%) were called active. The sample holds actives, similar compounds and a random draw of the others, so the mix is not that of the screen.
# System: HepG2
# Assay: cytotoxicity call (relative viability < 0.9)
# Conditions: 10 µM
row,SMILES,cytotoxicity call
1,Nc1ncn([C@H]2C[C@H](O)[C@@H](CO)O2)c(=O)n1,inactive
2,C[C@H]1CN([C@@H](C)CO)C(=O)Cc2cc(NC(=O)Cc3cn(C)c4ccccc34)ccc2O[C@@H]1CN(C)Cc1ccc(C(=O)Nc2ccccc2N)cc1,inactive
3,O=C(N[C@H](c1ccc(Cl)cc1)c1ccsc1)C1CCN(Cc2ccc(Oc3ccccc3)cc2)CC1,inactive
4,C[C@@H]1CN([C@H](C)CO)C(=O)c2cc(NC(=O)Nc3cccc4ccccc34)ccc2O[C@@H](C)CCCCO[C@@H]1CN(C)C(=O)C1CCCCC1,inactive
5,COc1ccc(NC(=O)Nc2ccc3c(c2)C(=O)N([C@H](C)CO)C[C@@H](C)[C@H](CN(C)S(=O)(=O)c2ccc(F)cc2)OCCCC[C@H](C)O3)cc1,active
6,C[C@@H]1CN([C@@H](C)CO)C(=O)c2cc(NS(=O)(=O)c3cn(C)cn3)ccc2O[C@H]1CN(C)C(=O)Nc1ccc(F)cc1,inactive
7,COc1ccc2c3c([nH]c2c1)[C@@H](CO)N(CC1CCCCC1)C[C@]13CN(C1)C(=O)Nc1cccc(c1)F,inactive
8,C[C@H]1CN([C@@H](C)CO)C(=O)Cc2cc(NC(=O)Cc3ccccc3)ccc2O[C@H]1CN(C)Cc1ccc(Cl)c(Cl)c1,active
9,COCCOC(=O)N1C(=O)[C@@]2(c3cc(C#Cc4ccc(OC)cc4)ccc31)[C@H](c1ccc(O)cc1)N1[C@H](c3ccccc3)[C@H](c3ccccc3)OC(=O)[C@H]1[C@@H]2C(=O)N1CCCCCCC1,active
10,N#CCC(=O)NCc1ccccn1,inactive
11,NNC(=O)c1ccccc1O,inactive
12,CC(C)(O)c1ccccc1CCC(SCC1(CC(=O)[O-])CC1)c1cccc(C=Cc2ccc3ccc(Cl)cc3n2)c1.[Na+] (configuration not stated),inactive
13,C[C@@H]1CCCCO[C@@H](CN(C)Cc2ccc(Cl)c(Cl)c2)[C@@H](C)CN([C@@H](C)CO)C(=O)c2cc(NC(=O)NC3CCCCC3)ccc2O1,active
14,O=C(Cc1ccccn1)NCC[C@@H]1CC[C@H](NC(=O)CN2CCOCC2)[C@@H](CO)O1,inactive
15,CCS(=O)(=O)N1Cc2nccn2C[C@H](Cn2ncccc2=O)C1,inactive
16,Cc1noc(C)c1S(=O)(=O)Nc1ccc2c(c1)CC(=O)N([C@@H](C)CO)C[C@H](C)[C@H](CN(C)S(=O)(=O)c1ccc(Cl)cc1)O2,inactive
17,Cn1cnc(S(=O)(=O)N2C[C@@H](O)COC[C@H]3O[C@H](CC(=O)NC4Cc5ccccc5C4)CC[C@@H]32)c1,inactive
18,Oc1cccc(c1)/C/1=C/2\CC/C(=C(\c3cccc(c3)O)c3ccc([nH]3)/C(=C\3/C=CC(=N3)/C(=C\3/C=CC1=N3)c1cccc(c1)O)c1cccc(c1)O)N2,inactive
19,CC1CC(OC(=O)C(O)c2ccccc2)CC(C)(C)C1 (configuration not stated),inactive
20,C[C@@H]1CN([C@@H](C)CO)C(=O)c2cc(NC(=O)NC3CCCCC3)ccc2O[C@@H](C)CCCCO[C@@H]1CN(C)S(=O)(=O)c1cccs1,inactive
21,C[C@H]1CCCCO[C@H](CN(C)Cc2ccc(Cl)c(Cl)c2)[C@@H](C)CN([C@@H](C)CO)C(=O)c2cc(NC(=O)Nc3ccc(C(F)(F)F)cc3)ccc2O1,inactive

row,SMILES,cytotoxicity call
1,COCC#Cc1ccc2c(c1)O[C@@H](CN(C)S(=O)(=O)c1cccc(OC)c1)[C@H](C)CN([C@@H](C)CO)S2(=O)=O,inactive
2,Cl.Clc1ccc(Cn2c(CN3CCCC3)nc3ccccc32)cc1,inactive
3,CC(C)NC(=O)Nc1ccc2c(c1)C(=O)N([C@H](C)CO)C[C@@H](C)[C@@H](CN(C)Cc1ccc(C(F)(F)F)cc1)OCCCC[C@H](C)O2,inactive
4,COc1ccc2c3c([nH]c2c1)[C@H](CO)N(CC1CCCC1)C[C@]13CCN(CC1)C(=O)Nc1cccc(c1)F,inactive
5,Cc1cnc(Nc2ccc(F)cc2Cl)nc1-c1c[nH]c(C(=O)N[C@H](CO)c2cccc(Cl)c2)c1,active
6,C[C@@H]1CN([C@H](C)CO)C(=O)Cc2cc(NC(=O)C3CC3)ccc2O[C@H]1CN(C)Cc1ccc(Oc2ccccc2)cc1,inactive
7,C[C@@H]1O[C@@H](OC[C@H]2O[C@@H](Oc3c(-c4ccc(O)cc4)oc4cc(O)cc(O)c4c3=O)[C@H](O)[C@@H](O)[C@@H]2O)[C@H](O)[C@H](O)[C@H]1O,inactive
8,O=C(O)C=Cc1ccc(O)c(O)c1,inactive
9,O=C1O[C@@H](c2ccccc2)[C@@H](c2ccccc2)N2[C@@H](c3ccccc3OCCO)[C@]3(C(=O)Nc4ccc(C#CC5(O)CCCCCC5)cc43)[C@@H](C(=O)O)[C@H]12,inactive
10,C[C@H](CO)N1C[C@H](C)[C@H](CN(C)C(=O)Cc2ccccc2)OCCCC[C@H](C)Oc2ccc(NC(=O)CCC(F)(F)F)cc2C1=O,inactive
11,Cc1noc(C)c1S(=O)(=O)N(C)C[C@H]1OCCCC[C@H](C)Oc2ccc(N(C)C)cc2C(=O)N([C@H](C)CO)C[C@@H]1C,inactive
12,CN1C(=O)c2cc(NC(=O)c3ccc(F)cc3)ccc2OC[C@@H]2O[C@H](CC(=O)N3CCOCC3)CC[C@@H]21,inactive
13,C[C@@H]1CCCCO[C@@H](CN(C)Cc2ccc(C(F)(F)F)cc2)[C@@H](C)CN([C@@H](C)CO)C(=O)c2cc(NS(=O)(=O)c3cn(C)cn3)ccc2O1,inactive
14,C[C@@H]1CCCCO[C@H](CN(C)S(=O)(=O)c2ccc(F)cc2)[C@H](C)CN([C@H](C)CO)C(=O)c2cc(NC(=O)Nc3ccc(F)cc3)ccc2O1,active
15,C=CCC[C@@H](Cc1ccc(F)cc1)C(=O)OC[C@@H](Cc1ccccc1)NC(=O)[C@H](CC=C)CC(=O)N[C@@H](CO)Cc1ccccc1,inactive
16,Cc1ccc(S(=O)(=O)Nc2ccc3c(c2)C(=O)N([C@@H](C)CO)C[C@@H](C)[C@@H](CN(C)Cc2ccc(-c4ccccc4)cc2)O3)cc1,active
17,C[C@@H]1CN([C@H](C)CO)C(=O)c2cccc(NC(=O)C3CC3)c2O[C@H]1CN(C)S(=O)(=O)c1ccccc1,inactive
18,O=C(N[C@@H]1CC[C@H](CCNS(=O)(=O)c2ccc(F)cc2)O[C@H]1CO)C1CC1,inactive
19,C[C@@H]1ON(c2ccc(C(=O)OC(C)(C)C)cc2)[C@H](c2ccc(O)cc2)[C@H]1C(=O)N1C(=O)OC[C@H]1Cc1ccccc1,inactive
20,O=C1C[C@]2(c3ccc([N+](=O)[O-])cc3)C(=O)N(CC(F)(F)F)c3cc(CO)ccc3[C@H]2N1CC12CC3CC(CC(C3)C1)C2,inactive
21,C[C@@H]1CN([C@@H](C)CO)C(=O)c2c(c3ccccc3n2C)-c2ccccc2CO[C@H]1CN(C)C(=O)NC1CCCCC1,inactive

row,SMILES,cytotoxicity call
1,COCC(=O)N1CC(=O)N2[C@H](C1)[C@@H](c1ccc(C#Cc3cccnc3)cc1)[C@@H]2CO,inactive
2,COc1ccc(S(=O)(=O)Nc2cccc3c2O[C@H](CN(C)Cc2ccc(-c4ccccc4)cc2)[C@H](C)CN([C@@H](C)CO)C3=O)cc1,inactive
3,C#CC1(O)CCC2C3CCC4=CC(=O)CCC4C3CCC21C (configuration not stated),inactive
4,C[C@@H]1CCCCO[C@@H](CN(C)C(=O)c2ccncc2)[C@H](C)CN([C@@H](C)CO)C(=O)c2cc(NC(=O)C3CCCCC3)ccc2O1,inactive
5,C[C@@H]1CCCCO[C@H](CN(C)S(=O)(=O)c2ccc(Cl)cc2)[C@H](C)CN([C@@H](C)CO)C(=O)c2cc(NS(=O)(=O)c3ccc(Cl)cc3)ccc2O1,active
6,C[C@@H]1CN([C@@H](C)CO)S(=O)(=O)c2ccc(C#CC3CC3)cc2O[C@H]1CN(C)Cc1ccc(F)cc1,inactive
7,C[C@@H]1CN([C@@H](C)CO)C(=O)c2cc(C#CCc3ccccc3)cnc2O[C@@H]1CN(C)CC1CCOCC1,inactive
8,C[C@@H]1CN([C@@H](C)CO)C(=O)Cc2cc(NC(=O)NC3CCCCC3)ccc2O[C@H]1CN(C)Cc1ccc(Cl)c(Cl)c1,inactive
9,O=C(C[C@@H]1CC[C@H]2[C@@H](COC[C@H](O)CN2S(=O)(=O)c2cccc(F)c2)O1)NCCCN1CCOCC1,inactive
10,C[C@@H]1CN([C@H](C)CO)C(=O)Cc2cc(NC(=O)CCC(F)(F)F)ccc2O[C@H]1CN(C)Cc1ccc(C(F)(F)F)cc1,active
11,COc1ccc(S(=O)(=O)N[C@H]2CC[C@@H](CCNC(=O)CN3CCOCC3)O[C@H]2CO)cc1,inactive
12,C[C@H]1CN([C@@H](C)CO)C(=O)c2ccccc2-c2ccccc2CO[C@H]1CN(C)C(=O)Nc1ccc(F)cc1,inactive
13,C[C@@H]1CCCCO[C@@H](CN(C)Cc2ccc(C(F)(F)F)cc2)[C@H](C)CN([C@H](C)CO)C(=O)c2cc(NS(=O)(=O)c3ccccc3)ccc2O1,inactive
14,O=C(N[C@H](c1ccc(Cl)cc1)c1ccccn1)C1CCN(CCOc2ccc(Cl)cc2Cl)CC1,inactive
15,CC(C)NC(=O)NCC[C@@H]1CC[C@@H](NC(=O)CN(C)C)[C@@H](CO)O1,inactive
16,C[C@@H]1CN([C@@H](C)CO)C(=O)Cc2cc(NS(=O)(=O)c3cccs3)ccc2O[C@H]1CN(C)S(=O)(=O)c1cccs1,inactive
17,COc1ccccc1NC(=O)N(C)C[C@H]1Oc2ncc(C#CCN(C)C)cc2C(=O)N([C@H](C)CO)C[C@@H]1C,inactive
18,C#CC1(OC(C)=O)CCC2C3CCC4=CC(=NO)CCC4C3CCC21CC (configuration not stated),active
19,C[C@H](CO)N1C[C@H](C)[C@H](CN(C)S(=O)(=O)c2cn(C)cn2)Oc2ccc(NC(=O)CCCN(C)C)cc2CC1=O,inactive
20,COc1ccc(NC(=O)Nc2ccc3c(c2)C(=O)N([C@H](C)CO)C[C@@H](C)[C@@H](CN(C)CC2CCCCC2)OCCCC[C@H](C)O3)cc1,active
21,C[C@H]1CCCCO[C@@H](CN(C)C(=O)Nc2ccccc2)[C@@H](C)CN([C@@H](C)CO)C(=O)c2cc(NS(=O)(=O)c3cccs3)ccc2O1,inactive
